Measurements reported in the supplement of paper PMC10849652.
About 8,800 targets were measured; listed, in parts, are those with a hit and a random draw of the rest. About 0.5% of all pairs of compound and target were hits.

Tests used:
Assay in all cases: log2 fold change, soluble protein after heating vs DMSO (PISA); higher = thermal stabilisation; K562 lysate, 10 uM; active = over 0.2 and 3.5 SD of the protein, either way, in both replicates (recomputed)
barasertib = compound: CCN(CCCOc1ccc2c(Nc3cc(CC(=O)Nc4cccc(F)c4)[nH]n3)ncnc2c1)CCOP(=O)(O)O [barasertib]
Summary of the method: (§1)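 Following dounce homogenisation of K562 pellets in PBS pH 7.4 with 1 mM MgCl2, crude extract at 1 mg/mL protein was incubated for 30 min with 10 μM compound. Aliquots were then heated for 3 min over 48°C-58°C and pooled, NP-40 was added to 0.5% at 4°C, and soluble protein was recovered as the supernatant at 21,000xg for 90 min. Channel-sum-equalised TMTpro 16plex LC-MS/MS quantified this protein. Each value, from duplicates, is a log-two fold change in thermal stability relative to solvent controls.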

[1] = compound: CCn1cc(-c2ccnc3[nH]c(-c4cccc(CN(C)C)c4)cc23)c(-c2ccc(NC(=O)N(C)C)cc2)n1
Summary of the method: as §1

[2] = compound: CN1CCC(CNc2ccc3ncc(-c4cccc(OC(F)(F)F)c4)n3n2)CC1
Summary of the method: as §1

vemurafenib = compound: CCCS(=O)(=O)Nc1ccc(F)c(C(=O)c2c[nH]c3ncc(-c4ccc(Cl)cc4)cc23)c1F [vemurafenib]
Summary of the method: as §1

[3] = compound: CC[C@@H]1C(=O)N(C)c2cnc(Nc3ccc(C(=O)NC4CCN(C)CC4)cc3OC)nc2N1C1CCCC1
Summary of the method: as §1

saracatinib = compound: CN1CCN(CCOc2cc(OC3CCOCC3)c3c(Nc4c(Cl)ccc5c4OCO5)ncnc3c2)CC1 [saracatinib]
Summary of the method: as §1

[4] = compound: CCCS(=O)(=O)Nc1ccc(F)c(C(=O)c2c[nH]c3ncc(Cl)cc23)c1F
Summary of the method: as §1

volasertib = compound: CC[C@@H]1C(=O)N(C)c2cnc(Nc3ccc(C(=O)N[C@H]4CC[C@H](N5CCN(CC6CC6)CC5)CC4)cc3OC)nc2N1C(C)C [volasertib]
Summary of the method: as §1

[5] = compound: CCn1c(C(=O)N(C2CC2)C2CC2)cc2c3c(ncn3C)c(Nc3cc(C)n(C)n3)nc21
Summary of the method: as §1

sotrastaurin = compound: CN1CCN(c2nc(C3=C(c4c[nH]c5ccccc45)C(=O)NC3=O)c3ccccc3n2)CC1 [sotrastaurin]
Summary of the method: as §1

UniProt Q96A47, sequence (Q96A47 whole entry, looked up): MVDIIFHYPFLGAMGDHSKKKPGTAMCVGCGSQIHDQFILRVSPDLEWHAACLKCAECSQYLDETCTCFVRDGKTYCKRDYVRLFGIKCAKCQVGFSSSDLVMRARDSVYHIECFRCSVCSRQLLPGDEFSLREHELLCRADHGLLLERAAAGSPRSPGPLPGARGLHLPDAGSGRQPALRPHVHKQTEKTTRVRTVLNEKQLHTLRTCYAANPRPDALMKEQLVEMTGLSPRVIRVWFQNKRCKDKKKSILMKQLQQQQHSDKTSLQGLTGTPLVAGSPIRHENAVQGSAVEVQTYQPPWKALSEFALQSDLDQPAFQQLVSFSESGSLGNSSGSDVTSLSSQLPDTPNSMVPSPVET
UniProt Q75QN2, sequence (Q75QN2 whole entry, looked up): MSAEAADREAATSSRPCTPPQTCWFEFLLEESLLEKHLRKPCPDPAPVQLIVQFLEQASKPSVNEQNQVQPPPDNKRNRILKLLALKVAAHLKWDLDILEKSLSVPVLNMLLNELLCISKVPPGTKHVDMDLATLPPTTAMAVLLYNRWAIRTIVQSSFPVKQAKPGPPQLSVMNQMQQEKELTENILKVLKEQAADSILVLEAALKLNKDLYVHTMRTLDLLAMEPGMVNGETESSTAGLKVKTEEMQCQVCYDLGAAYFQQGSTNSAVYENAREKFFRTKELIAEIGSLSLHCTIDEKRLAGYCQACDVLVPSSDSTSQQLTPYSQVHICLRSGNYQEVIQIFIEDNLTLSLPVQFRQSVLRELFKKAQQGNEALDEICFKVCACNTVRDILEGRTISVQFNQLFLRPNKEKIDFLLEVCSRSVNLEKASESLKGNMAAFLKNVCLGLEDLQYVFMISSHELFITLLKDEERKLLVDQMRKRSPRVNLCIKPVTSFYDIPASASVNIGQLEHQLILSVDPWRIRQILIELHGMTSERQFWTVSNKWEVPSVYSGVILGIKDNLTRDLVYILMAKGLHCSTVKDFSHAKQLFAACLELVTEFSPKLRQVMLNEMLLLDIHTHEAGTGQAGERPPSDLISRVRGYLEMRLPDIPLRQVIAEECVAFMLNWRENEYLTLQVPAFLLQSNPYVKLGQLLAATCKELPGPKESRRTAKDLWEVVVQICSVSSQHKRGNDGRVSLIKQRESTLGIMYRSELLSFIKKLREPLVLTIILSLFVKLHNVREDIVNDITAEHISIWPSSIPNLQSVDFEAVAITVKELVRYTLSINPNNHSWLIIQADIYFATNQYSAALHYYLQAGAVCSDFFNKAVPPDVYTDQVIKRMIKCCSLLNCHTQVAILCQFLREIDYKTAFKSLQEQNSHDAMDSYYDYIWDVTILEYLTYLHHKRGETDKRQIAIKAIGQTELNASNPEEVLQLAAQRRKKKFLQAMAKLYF
UniProt P17096, sequence (P17096 whole entry, looked up): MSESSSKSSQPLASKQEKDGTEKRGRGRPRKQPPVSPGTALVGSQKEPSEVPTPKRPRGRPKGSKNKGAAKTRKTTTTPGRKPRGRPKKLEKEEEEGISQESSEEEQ
UniProt Q9H9Y4, sequence (Q9H9Y4 whole entry, looked up): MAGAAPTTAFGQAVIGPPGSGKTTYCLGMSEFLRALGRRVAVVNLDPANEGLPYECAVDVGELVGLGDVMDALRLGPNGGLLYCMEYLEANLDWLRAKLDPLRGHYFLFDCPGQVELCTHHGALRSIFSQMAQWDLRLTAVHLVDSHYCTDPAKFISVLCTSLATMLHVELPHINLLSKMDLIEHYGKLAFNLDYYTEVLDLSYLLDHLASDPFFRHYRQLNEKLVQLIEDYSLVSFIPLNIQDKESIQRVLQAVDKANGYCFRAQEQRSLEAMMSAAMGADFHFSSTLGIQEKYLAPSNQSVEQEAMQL
UniProt Q14571, sequence (Q14571 whole entry, looked up): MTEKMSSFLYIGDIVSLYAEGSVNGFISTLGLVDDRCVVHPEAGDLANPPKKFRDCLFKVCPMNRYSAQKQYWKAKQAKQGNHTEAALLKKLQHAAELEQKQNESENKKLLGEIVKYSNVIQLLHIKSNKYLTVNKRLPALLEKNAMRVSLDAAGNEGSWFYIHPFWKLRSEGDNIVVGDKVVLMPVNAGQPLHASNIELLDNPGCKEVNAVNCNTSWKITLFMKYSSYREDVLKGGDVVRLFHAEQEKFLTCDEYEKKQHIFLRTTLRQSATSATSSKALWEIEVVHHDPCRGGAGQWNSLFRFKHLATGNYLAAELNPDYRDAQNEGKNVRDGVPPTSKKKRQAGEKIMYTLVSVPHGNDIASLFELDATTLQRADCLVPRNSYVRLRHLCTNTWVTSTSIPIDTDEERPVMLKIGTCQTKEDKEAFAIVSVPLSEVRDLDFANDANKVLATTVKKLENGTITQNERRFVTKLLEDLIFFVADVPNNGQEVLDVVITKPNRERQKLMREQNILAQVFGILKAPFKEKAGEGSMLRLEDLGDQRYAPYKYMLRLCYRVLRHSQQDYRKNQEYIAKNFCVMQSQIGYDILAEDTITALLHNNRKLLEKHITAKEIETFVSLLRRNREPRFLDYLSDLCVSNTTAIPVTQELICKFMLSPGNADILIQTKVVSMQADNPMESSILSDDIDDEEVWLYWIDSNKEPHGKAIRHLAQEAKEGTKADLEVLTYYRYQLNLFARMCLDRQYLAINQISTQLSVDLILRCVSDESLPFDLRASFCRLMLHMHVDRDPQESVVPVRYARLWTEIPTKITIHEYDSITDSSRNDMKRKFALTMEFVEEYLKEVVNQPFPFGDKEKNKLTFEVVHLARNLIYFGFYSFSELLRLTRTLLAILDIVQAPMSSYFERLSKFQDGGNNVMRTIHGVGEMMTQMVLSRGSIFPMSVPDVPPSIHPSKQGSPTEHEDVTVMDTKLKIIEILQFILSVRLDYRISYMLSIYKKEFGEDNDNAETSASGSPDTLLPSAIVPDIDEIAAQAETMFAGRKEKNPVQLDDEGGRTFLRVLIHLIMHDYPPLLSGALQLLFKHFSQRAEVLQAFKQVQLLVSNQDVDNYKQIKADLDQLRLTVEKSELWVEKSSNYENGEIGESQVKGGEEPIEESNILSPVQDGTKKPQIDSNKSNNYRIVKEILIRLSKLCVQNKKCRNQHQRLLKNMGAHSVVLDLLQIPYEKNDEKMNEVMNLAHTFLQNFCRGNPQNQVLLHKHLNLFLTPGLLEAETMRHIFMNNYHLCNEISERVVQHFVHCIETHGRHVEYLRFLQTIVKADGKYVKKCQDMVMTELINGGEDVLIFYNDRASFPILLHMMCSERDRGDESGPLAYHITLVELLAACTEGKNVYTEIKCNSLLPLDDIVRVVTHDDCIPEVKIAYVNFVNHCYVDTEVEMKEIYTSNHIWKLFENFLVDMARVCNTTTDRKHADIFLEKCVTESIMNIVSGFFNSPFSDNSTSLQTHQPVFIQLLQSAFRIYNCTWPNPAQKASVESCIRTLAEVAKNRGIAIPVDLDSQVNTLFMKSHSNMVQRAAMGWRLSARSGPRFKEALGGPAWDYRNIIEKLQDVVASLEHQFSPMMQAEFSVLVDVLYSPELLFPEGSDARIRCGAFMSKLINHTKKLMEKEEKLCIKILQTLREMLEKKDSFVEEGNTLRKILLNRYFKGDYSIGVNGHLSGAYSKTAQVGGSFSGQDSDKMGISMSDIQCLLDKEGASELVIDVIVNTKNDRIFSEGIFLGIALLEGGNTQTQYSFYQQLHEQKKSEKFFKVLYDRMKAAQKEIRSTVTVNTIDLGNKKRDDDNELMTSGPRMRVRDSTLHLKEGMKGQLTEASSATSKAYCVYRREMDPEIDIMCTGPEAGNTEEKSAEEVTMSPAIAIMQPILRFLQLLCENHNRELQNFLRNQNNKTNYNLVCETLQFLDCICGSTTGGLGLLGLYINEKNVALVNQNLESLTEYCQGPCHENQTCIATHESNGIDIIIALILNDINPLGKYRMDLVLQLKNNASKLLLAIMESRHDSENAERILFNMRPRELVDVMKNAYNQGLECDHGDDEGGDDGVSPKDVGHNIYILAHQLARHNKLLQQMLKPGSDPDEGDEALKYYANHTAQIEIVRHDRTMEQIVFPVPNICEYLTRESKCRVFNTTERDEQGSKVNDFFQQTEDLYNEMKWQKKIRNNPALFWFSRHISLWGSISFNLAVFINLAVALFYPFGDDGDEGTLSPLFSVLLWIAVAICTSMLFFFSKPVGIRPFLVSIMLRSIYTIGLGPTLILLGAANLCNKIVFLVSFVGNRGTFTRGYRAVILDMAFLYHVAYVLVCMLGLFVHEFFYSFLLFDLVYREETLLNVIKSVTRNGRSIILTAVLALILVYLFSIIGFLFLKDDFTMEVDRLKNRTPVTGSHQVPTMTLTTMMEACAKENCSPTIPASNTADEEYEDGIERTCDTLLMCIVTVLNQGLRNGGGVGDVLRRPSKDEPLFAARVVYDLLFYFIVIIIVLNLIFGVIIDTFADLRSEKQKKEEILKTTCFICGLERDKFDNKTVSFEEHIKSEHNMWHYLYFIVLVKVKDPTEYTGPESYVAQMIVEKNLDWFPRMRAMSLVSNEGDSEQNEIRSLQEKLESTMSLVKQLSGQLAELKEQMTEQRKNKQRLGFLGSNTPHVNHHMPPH
UniProt Q9Y287, sequence (Q9Y287 whole entry, looked up): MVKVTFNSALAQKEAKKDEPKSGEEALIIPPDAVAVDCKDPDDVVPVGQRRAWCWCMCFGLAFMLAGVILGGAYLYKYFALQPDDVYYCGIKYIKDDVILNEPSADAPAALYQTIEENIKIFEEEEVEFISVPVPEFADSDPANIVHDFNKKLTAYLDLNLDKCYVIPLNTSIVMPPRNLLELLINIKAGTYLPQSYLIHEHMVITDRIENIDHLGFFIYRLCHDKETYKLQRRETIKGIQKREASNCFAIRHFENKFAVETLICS
UniProt Q9HAV0, sequence (Q9HAV0 whole entry, looked up): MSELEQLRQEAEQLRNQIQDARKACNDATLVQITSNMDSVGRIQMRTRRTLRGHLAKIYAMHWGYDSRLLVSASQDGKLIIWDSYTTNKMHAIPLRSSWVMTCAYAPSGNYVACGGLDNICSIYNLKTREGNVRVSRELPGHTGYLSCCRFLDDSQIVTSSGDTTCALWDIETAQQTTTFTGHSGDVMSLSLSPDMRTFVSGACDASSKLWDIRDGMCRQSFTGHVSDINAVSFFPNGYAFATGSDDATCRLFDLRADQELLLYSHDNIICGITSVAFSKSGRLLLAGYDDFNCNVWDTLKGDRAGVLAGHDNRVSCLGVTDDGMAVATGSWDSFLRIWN

Target | log2 fold change (barasertib) | log2 fold change [1] | log2 fold change [2] | log2 fold change (vemurafenib) | log2 fold change [3] | log2 fold change (saracatinib) | log2 fold change [4] | log2 fold change (volasertib) | log2 fold change [5] | log2 fold change (sotrastaurin)
GYPA, A0A2R8Y7F9 | 0.066 (inactive) | -0.812 (inactive) | 0.25 (inactive) | – | – | – | – | – | – | –
ITGB1BP2 (UniProt Q9UKP3) | – | -0.032 (inactive) | 0.443 (inactive) | 0.045 (inactive) | -0.07 (inactive) | 0.005 (inactive) | – | – | – | –
IGFBP4 (UniProt P22692) | -0.281 (inactive) | -0.063 (inactive) | 0.009 (inactive) | – | – | 0.016 (inactive) | -0.171 (inactive) | -0.002 (inactive) | 0.04 (inactive) | -0.028 (inactive)
HSPA8 (UniProt E9PN89) | -0.041 (inactive) | -0.366 (inactive) | 0.32 (inactive) | – | 0.057 (inactive) | -0.01 (inactive) | -0.06 (inactive) | -0.005 (inactive) | -0.114 (inactive) | 0.308 (inactive)
HNRNPL, A0A3B3ITJ4 | 0.14 (inactive) | – | – | – | – | – | 0.087 (inactive) | -0.072 (inactive) | – | –
ITPRIP (UniProt Q8IWB1) | – | – | – | – | – | -0.143 (inactive) | – | – | – | –
HNRNPD (UniProt D6RF44) | – | – | – | – | – | – | – | – | – | 0.079 (inactive)
HTT (UniProt P42858) | 0.044 (inactive) | -0.039 (inactive) | 0.152 (inactive) | -0.083 (inactive) | -0.063 (inactive) | -0.033 (inactive) | – | – | 0.052 (inactive) | 0.01 (inactive)
GTF3C3 (UniProt Q9Y5Q9) | 0.01 (inactive) | -0.158 (inactive) | 0.005 (inactive) | 0.062 (inactive) | -0.088 (inactive) | 0.049 (inactive) | 0.06 (inactive) | -0.014 (inactive) | 0.003 (inactive) | -0.013 (inactive)
IGF2BP2 isoform 6 (UniProt Q9Y6M1) | – | – | – | – | – | – | -0.003 (inactive) | -0.153 (inactive) | – | –
ITM2B (UniProt Q9Y287) | 0.258 (inactive) | -0.141 (inactive) | 0.069 (inactive) | 0.021 (inactive) | – | -0.053 (inactive) | – | – | -0.012 (inactive) | -0.012 (inactive)
ITPR2 (UniProt Q14571) | – | – | – | – | – | 0.088 (inactive) | -0.044 (inactive) | 0.336 (inactive) | -0.222 (inactive) | –
HECW2 (UniProt Q9P2P5) | – | – | – | 0.026 (inactive) | -0.213 (inactive) | 0.055 (inactive) | – | – | -0.04 (inactive) | 0.065 (inactive)
GPLD1 (UniProt P80108) | – | – | – | – | – | 0.236 (inactive) | – | – | – | -0.13 (inactive)
HSPA8 (UniProt E9PK54) | -0.113 (inactive) | -0.144 (inactive) | 0.052 (inactive) | -0.047 (inactive) | -0.071 (inactive) | 0.108 (inactive) | 0.014 (inactive) | -0.056 (inactive) | 0.08 (inactive) | 0.028 (inactive)
INTS8 (UniProt Q75QN2) | -0.131 (inactive) | -0.075 (inactive) | 0.037 (inactive) | 0.016 (inactive) | -0.024 (inactive) | 0.09 (inactive) | 0.02 (inactive) | -0.061 (inactive) | 0.041 (inactive) | 0.084 (inactive)
HYDIN (UniProt Q4G0P3) | – | – | – | -0.075 (inactive) | 0.089 (inactive) | 0.028 (inactive) | 0.081 (inactive) | 0.021 (inactive) | 0.76 (inactive) | –
HDAC3 (UniProt E7ESJ6) | – | – | – | – | – | – | 0.031 (inactive) | -0.16 (inactive) | – | –

Target | log2 fold change (barasertib) | log2 fold change [1] | log2 fold change [2] | log2 fold change (vemurafenib) | log2 fold change [3] | log2 fold change (saracatinib) | log2 fold change [4] | log2 fold change (volasertib) | log2 fold change [5] | log2 fold change (sotrastaurin)
ISL2 (UniProt Q96A47) | -0.108 (inactive) | 0.832 (active) | -0.397 (active) | – | – | 0.028 (inactive) | – | – | 0.018 (inactive) | -0.107 (inactive)
GTPBP6 (UniProt O43824) | – | -0.062 (inactive) | -0.096 (inactive) | -0.089 (inactive) | 0.32 (inactive) | -0.166 (inactive) | – | – | – | –
HOMER3 (UniProt Q9NSC5) | -0.129 (inactive) | 0.037 (inactive) | -0.071 (inactive) | – | – | – | 0.123 (inactive) | -0.011 (inactive) | – | 0.028 (inactive)
IPP (UniProt Q9Y573) | – | 0.057 (inactive) | -0.014 (inactive) | -0.102 (inactive) | 0.169 (inactive) | -0.035 (inactive) | 0.056 (inactive) | -0.162 (inactive) | 0.006 (inactive) | –
GNB4 (UniProt Q9HAV0) | -0.046 (inactive) | 0.001 (inactive) | 0.166 (inactive) | – | -0.018 (inactive) | -0.165 (inactive) | 0.089 (inactive) | -0.036 (inactive) | 0.016 (inactive) | -0.04 (inactive)
HNRNPM (UniProt M0QZM1) | 0.229 (inactive) | – | – | -0.027 (inactive) | 0.171 (inactive) | -0.066 (inactive) | – | – | – | -0.054 (inactive)
HSPBAP1 (UniProt Q96EW2) | 0.012 (inactive) | -0.293 (inactive) | -0.038 (inactive) | – | 0.155 (inactive) | -0.054 (inactive) | 0.04 (inactive) | 0.044 (inactive) | -0.058 (inactive) | 0.027 (inactive)
HMGN5 (UniProt Q5JSK9) | -0.03 (inactive) | – | – | – | 0.039 (inactive) | – | -0.013 (inactive) | 0.054 (inactive) | – | –
H3-3A (UniProt P84243) | 0.067 (inactive) | 0.027 (inactive) | -0.025 (inactive) | 0.027 (inactive) | -0.017 (inactive) | – | 0.015 (inactive) | -0.006 (inactive) | – | -0.028 (inactive)
HMGA1 isoform 2 (UniProt P17096) | – | 0.875 (active) | -0.339 (inactive) | – | – | 0.053 (inactive) | 0.019 (inactive) | 0.034 (inactive) | 0.027 (inactive) | -0.106 (inactive)
GORASP1 (UniProt Q9BQQ3) | – | -0.025 (inactive) | 0.08 (inactive) | 0.011 (inactive) | -0.065 (inactive) | 0.03 (inactive) | -0.016 (inactive) | 0.092 (inactive) | -0.019 (inactive) | 0.016 (inactive)
GSK3A (UniProt P49840) | -0.04 (inactive) | -0.133 (inactive) | 0.154 (inactive) | -0.013 (inactive) | -0.015 (inactive) | 0.01 (inactive) | 0.006 (inactive) | -0.01 (inactive) | 0.026 (inactive) | 0.535 (active)
HNRNPUL1 (UniProt M0R247) | 0.109 (inactive) | 0.004 (inactive) | 0.037 (inactive) | – | – | – | – | – | – | –
JAK3 (UniProt P52333) | 0.064 (inactive) | 0.524 (inactive) | -0.488 (inactive) | -0.127 (inactive) | – | – | 0.014 (inactive) | -0.062 (inactive) | – | 0.014 (inactive)
IRS2 (UniProt Q9Y4H2) | -0.019 (inactive) | -0.698 (inactive) | 0.341 (inactive) | – | – | 0.013 (inactive) | 0.026 (inactive) | -0.073 (inactive) | 0.047 (inactive) | -0.025 (inactive)
KATNBL1 (UniProt Q9H079) | – | -0.105 (inactive) | 0.055 (inactive) | -0.011 (inactive) | 0.284 (inactive) | -0.068 (inactive) | -0.03 (inactive) | 0.039 (inactive) | – | -0.004 (inactive)
HIST2H2BC (UniProt Q6DN03) | -0.029 (inactive) | 0.291 (active) | -0.024 (inactive) | -0.261 (inactive) | -0.05 (inactive) | 0 (inactive) | 0.026 (inactive) | 0.013 (inactive) | 0.033 (inactive) | -0.01 (inactive)
GPN2 (UniProt Q9H9Y4) | – | 0.009 (inactive) | 0.019 (inactive) | -0.027 (inactive) | -0.098 (inactive) | 0.003 (inactive) | 0.026 (inactive) | -0.028 (inactive) | 0.072 (inactive) | 0.021 (inactive)
